This note sets out measurements from PubChem BioAssay.

A word on the inhibition: it is the change of the read-out against control, counted positive when it falls.

SMILES strings stand for the structures. Some of the results follow. A number with no mark means an inactive call. Calls of active or inactive are those of the source.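 The calls were made as follows, unless noted: active = mean inhibition above a cutoff equal to the average over all tested compounds plus one standard deviation (cut at about 70% in these data); inactive = the rest.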

The target in one assay is Photoreceptor-specific nuclear receptor (Homo sapiens) (UniProt Q9Y5X4). The assay is described as follows: retest of NR2E3-NCOR disrupting agonists – cell-based, luminescence, CHO-S two-hybrid, confirmation (AID 624378;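 active = average inhibition above a cutoff equal to the mean inhibition of all tested compounds plus one SD, cut at about 70% in these data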;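 also: 0% = DMSO in NR2E3 cells and 100% = DMSO in cells lacking NR2E3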). As to conditions: CHO-S mammalian two-hybrid NR2E3-NCOR, luciferase luminescence; at 3.98 µM; stronger effect = higher value.
Chain of Photoreceptor-specific nuclear receptor (Homo sapiens) (Q9Y5X4 whole entry, looked up): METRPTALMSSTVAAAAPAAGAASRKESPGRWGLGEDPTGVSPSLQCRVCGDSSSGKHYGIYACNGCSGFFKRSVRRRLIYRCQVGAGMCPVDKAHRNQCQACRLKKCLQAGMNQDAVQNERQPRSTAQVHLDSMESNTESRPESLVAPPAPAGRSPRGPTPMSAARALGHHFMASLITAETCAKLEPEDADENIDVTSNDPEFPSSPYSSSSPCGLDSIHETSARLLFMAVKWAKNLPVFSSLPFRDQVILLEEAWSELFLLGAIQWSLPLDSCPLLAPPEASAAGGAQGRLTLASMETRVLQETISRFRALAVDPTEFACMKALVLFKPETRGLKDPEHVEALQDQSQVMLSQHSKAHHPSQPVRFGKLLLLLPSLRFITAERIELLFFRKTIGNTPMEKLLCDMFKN
`O=C(CCC(=O)N1CCN(S(=O)(=O)c2ccc(Cl)cc2)CC1)NCc1cccc(C(F)(F)F)c1`: the inhibition is 93.6% (active).

On to `OC[C@@H]1CN(Cc2ccc(-c3ccccc3)cc2)C[C@H](n2cnc3c(NC4CCCC4)ncnc32)O1`, for which the inhibition is 94.9% (active).

Regarding `COc1ccccc1CNc1nc(Nc2ccccc2Cl)c2sccc2n1`, the inhibition is 93.1% (active).

In the case of `O=C1C=C(c2ccnc3cc(Cl)ccc23)C[C@@H](c2ccc3c(c2)OCO3)C1`, the inhibition is 91.6% (active).

For `Cn1c(Cc2cccc3ccccc23)nnc1SCC(=O)N1CCN(c2cccc(Cl)c2)CC1`, the inhibition is 78.1% (active).

System in a further assay: not listed separately
The assay is described as follows: nonselective effects on VP16 transactivation – cell-based, luminescence, CHO-S, high throughput, counter-screen for NR2E3 agonist project, confirmation (AID 624379).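 Also: luciferase from a UAS reporter driven by GAL4-VP16 transactivation; 0% = DMSO with VP16-transfected cells and 100% = DMSO with cells lacking VP16; higher means less reporter light so more repression of VP16 activity.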 As to conditions: CHO-S GAL4-VP16 luciferase reporter, at 3.98 µM, stronger effect = higher value. A general note: A counterscreen serves to expose hits that act by an unwanted route or on another target.
Consider `O=C(CCC(=O)N1CCN(S(=O)(=O)c2ccc(Cl)cc2)CC1)NCc1cccc(C(F)(F)F)c1`, for which the inhibition is 81.6% (active).

In the case of `OC[C@@H]1CN(Cc2ccc(-c3ccccc3)cc2)C[C@H](n2cnc3c(NC4CCCC4)ncnc32)O1`, the inhibition was 78.4% (active).

As for `COc1ccccc1CNc1nc(Nc2ccccc2Cl)c2sccc2n1`, the inhibition was 86.4% (active).

Turning to `O=C1C=C(c2ccnc3cc(Cl)ccc23)C[C@@H](c2ccc3c(c2)OCO3)C1`, the inhibition is 76.5% (active).

Regarding `Cn1c(Cc2cccc3ccccc23)nnc1SCC(=O)N1CCN(c2cccc(Cl)c2)CC1`, the inhibition is 30.7%.
